According to PubChem BioAssay (EPA / NIEHS):
The source made the active and inactive calls. The calls were made as follows: active = hit-call score of the fitted dose curve at least 0.9, where 1 is the maximum; inactive = score below 0.9.

Assays:
[1] = read-out: Vascular cell adhesion molecule 1 (VCAM1), VCAM1 (gene 7412); assay: BSK_4H_VCAM1: BioMAP Diversity Plus: 4H Assay for Vascular cell adhesion molecule 1 (VCAM1) Biomarker Activity (AID 2283033); conditions: primary human endothelial cells (HUVEC); actives raise or lower the signal
Outline: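 ELISA read-out of VCAM-1 on human umbilical vein endothelium 24 hours after chemical dosing; gain or loss of signal was fitted relative to DMSO, with sulforhodamine B staining of parallel cultures flagging overt cytotoxicity.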

[2] = read-out: Interferon-gamma inducible Protein 10 (IP10), CXCL10 (gene 3627); assay: BSK_BE3C_IP10: BioMAP Diversity Plus: BE3C Assay for Interferon-gamma inducible Protein 10 (IP10) Biomarker Activity (AID 2283034); conditions: primary human bronchial epithelial cells; actives raise or lower the signal
Outline: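 Chemical is dosed onto human lung bronchial epithelial primary cells, cultures are incubated 24 h, and IP-10 is then quantified by ELISA. Gain or loss of signal is fitted in both directions relative to DMSO.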

[3] = read-out: Transforming growth factor beta 1 (TGFb1), TGFB1 (gene 7040); assay: BSK_BE3C_TGFb1: BioMAP Diversity Plus: BE3C Assay for Transforming growth factor beta 1 (TGFb1) Biomarker Activity (AID 2283036); conditions: primary human bronchial epithelial cells; actives raise or lower the signal
Outline: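 Primary human lung bronchial epithelial cells; compound exposure 24 h; TGF-b1 by ELISA; bidirectional fit, DMSO baseline. Parallel SRB total-protein staining for cytotoxicity.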

[4] = read-out: Plasminogen activator inhibitor-1 (PAI1), SERPINE1 (gene 5054); assay: BSK_BE3C_PAI1: BioMAP Diversity Plus: BE3C Assay for Plasminogen activator inhibitor-1 (PAI1) Biomarker Activity (AID 2283037); conditions: primary human bronchial epithelial cells; actives raise or lower the signal
Outline: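 Primary human lung bronchial epithelial cells; chemical dosing; 24 h; PAI-1 measured by ELISA; bidirectional fit referenced to DMSO as negative control.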

[5] = read-out: urokinase plasminogen activator (uPA), PLAU (gene 5328); assay: BSK_BE3C_uPA: BioMAP Diversity Plus: BE3C Assay for urokinase plasminogen activator (uPA) Biomarker Activity (AID 2283038); conditions: primary human bronchial epithelial cells; actives raise or lower the signal
Outline: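 Measured by ELISA: uPA from human primary bronchial epithelial cells 24 h after chemical treatment. Values derive from bidirectional curve fitting with DMSO serving as negative control. Total protein by SRB staining in parallel wells flagged overt cytotoxicity.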

[6] = read-out: Urokinase-type plasminogen activator receptor (uPAR), PLAUR (gene 5329); assay: BSK_BE3C_uPAR: BioMAP Diversity Plus: BE3C Assay for Urokinase-type plasminogen activator receptor (uPAR) Biomarker Activity (AID 2283039); conditions: primary human bronchial epithelial cells; actives raise or lower the signal
Outline: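 Human bronchial epithelial primary cells; chemical exposure 24 h; uPAR by ELISA; bidirectional fit vs DMSO control.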

[7] = read-out: Interleukin-6 (IL6), IL6 (gene 3569); assay: BSK_CASM3C_IL6: BioMAP Diversity Plus: CASM3C Assay for Interleukin-6 (IL6) Biomarker Activity for (AID 2283040); conditions: primary human coronary artery smooth muscle cells; actives raise or lower the signal
[8] = read-out: Tissue plasminogen activator (tPA), PLAT (gene 5327); assay: BSK_BE3C_tPA: BioMAP Diversity Plus: BE3C Assay for Tissue plasminogen activator (tPA) Biomarker Activity (AID 2283041); conditions: primary human bronchial epithelial cells; actives raise or lower the signal
Outline: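 Primary human lung bronchial epithelial cultures receive test chemical; after 24 h, tPA is quantified by ELISA, and gain or loss of signal is fitted bidirectionally relative to DMSO baseline.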

[9] = read-out: Interleukin-8 (IL8), CXCL8 (gene 3576); assay: BSK_CASM3C_IL8: BioMAP Diversity Plus: CASM3C Assay for Interleukin-8 (IL8) Biomarker Activity (AID 2283042); conditions: primary human coronary artery smooth muscle cells; actives raise or lower the signal;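 also: IL-8 protein level quantified by ELISA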
[10] = read-out: Human Leukocyte Antigen - DR isotype (HLADR), HLA-DRA (gene 3122); assay: BSK_CASM3C_HLADR: BioMAP Diversity Plus: CASM3C Assay for Human Leukocyte Antigen - DR isotype (HLADR) Biomarker Activity (AID 2283043); conditions: primary human coronary artery smooth muscle cells; actives raise or lower the signal;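 also: cell-surface HLA-DR protein level quantified by ELISA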
[11] = read-out: Macrophage colony-stimulating factor (MCSF), CSF1 (gene 1435); assay: BSK_CASM3C_MCSF: BioMAP Diversity Plus: CASM3C Assay for Macrophage colony-stimulating factor (MCSF) Biomarker Activity (AID 2283044); conditions: primary human coronary artery smooth muscle cells; actives raise or lower the signal;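 also: M-CSF protein amount quantified by ELISA after 24 h exposure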
[12] = read-out: Low-density lipoprotein receptor (LDLR), LDLR (gene 3949); assay: BSK_CASM3C_LDLR: BioMAP Diversity Plus: CASM3C Assay for Low-density lipoprotein receptor (LDLR) Biomarker Activity (AID 2283045); conditions: primary human coronary artery smooth muscle cells; actives raise or lower the signal;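 also: LDLR protein level on the cell surface quantified by ELISA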
[13] = read-out: Monocyte Chemoattractant Protein-1 (MCP1), CCL2 (gene 6347); assay: BSK_CASM3C_MCP1: BioMAP Diversity Plus: CASM3C Assay for Monocyte Chemoattractant Protein-1 (MCP1) Biomarker Activity (AID 2283046); conditions: primary human coronary artery smooth muscle cells; actives raise or lower the signal;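 also: MCP-1 level quantified by ELISA 24 h after dosing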
[14] = BSK_CASM3C_Proliferation: Cell Proliferation Assessment in the BioMAP Diversity Plus: CASM3C Assay (AID 2283047); conditions: primary human coronary artery smooth muscle cells;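 also: sulforhodamine B total protein stain as relative cell number at 560 nm; sub-confluent cells exposed 48 h before staining; fitted both ways against DMSO so gain or loss of cell number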
[15] = read-out: Monokine induced gamma interferon (MIG), CXCL9 (gene 4283); assay: BSK_CASM3C_MIG: BioMAP Diversity Plus: CASM3C Assay for Monokine induced gamma interferon (MIG) Biomarker Activity (AID 2283048); conditions: primary human coronary artery smooth muscle cells; actives raise or lower the signal;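 also: MIG protein level measured by ELISA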
[16] = read-out: serum amyloid A (SAA), SAA1 (gene 6288); assay: BSK_CASM3C_SAA: BioMAP Diversity Plus: CASM3C Assay for serum amyloid A (SAA) Biomarker Activity (AID 2283049); conditions: primary human coronary artery smooth muscle cells; actives raise or lower the signal;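 also: SAA protein level quantified by ELISA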
[17] = BSK_CASM3C_SRB: Viability Assessment in the BioMAP Diversity Plus: CASM3C Assay (AID 2283050); conditions: primary human coronary artery smooth muscle cells;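 also: total protein by SRB staining as cytotoxicity measure in parallel cultures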
[18] = read-out: Thrombomodulin, THBD (gene 7056); assay: BSK_CASM3C_Thrombomodulin: BioMAP Diversity Plus: CASM3C Assay for Thrombomodulin Biomarker Activity (AID 2283051); conditions: primary human coronary artery smooth muscle cells; actives raise or lower the signal;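 also: thrombomodulin protein level measured by ELISA 24 h after dosing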
[19] = read-out: Tissue Factor, F3 (gene 2152); assay: BSK_CASM3C_TissueFactor: BioMAP Diversity Plus: CASM3C Assay for Tissue Factor Biomarker Activity (AID 2283052); conditions: primary human coronary artery smooth muscle cells; actives raise or lower the signal;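 also: cell surface tissue factor protein level read by ELISA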

Measured: AC50

CCOC(=O)C(C)Oc1ccc(Oc2nc3ccc(Cl)cc3o2)cc1 (stereo not drawn)
active: [4] 33.5 µM | [5] 24.3 µM
inactive: all other assays above

O=C(c1ccccc1)C1CCCCC1
active: [8] 33.3 µM
inactive: all other assays above

c1ccc2[nH]c(-c3cscn3)nc2c1
inactive: all assays above

COC(=O)CSc1cc(N=c2sc(=O)n3n2CCCC3)c(F)cc1Cl
active: [8] 0.79 µM | [11] 3.97 µM | [14] 29.6 µM
inactive: all other assays above

CCCN(CCC)c1c([N+](=O)[O-])cc(C(F)(F)F)c(N)c1[N+](=O)[O-]
active: [1] 20 µM | [2] 32.6 µM | [4] 36.2 µM | [14] 28.1 µM | [18] 3.97 µM
not listed: [6]
inactive: all other assays above

C=CCOC(Cn1ccnc1)c1ccc(Cl)cc1Cl (stereo not drawn)
inactive: all assays above

CC(C)CCCCCCc1ccc(O)cc1
active: [1] 7.96 µM | [2] 14.7 µM | [3] 26.2 µM | [4] 31 µM | [5] 31.6 µM | [6] 33.3 µM | [7] 36.9 µM | [8] 14.5 µM | [9] 36.2 µM | [10] 28.8 µM | [11] 31.2 µM | [13] 34.3 µM | [14] 15 µM | [15] 35.8 µM | [16] 30.9 µM | [17] 32.6 µM | [18] 4.65 µM | [19] 26.9 µM

N[C@@H](Cc1cc(I)c(Oc2ccc(O)c(I)c2)c(I)c1)C(=O)O
active: [2] 21.3 µM | [4] 18.8 µM | [8] 16 µM
inactive: all other assays above

C#CCOC(=O)[C@@H](C)Oc1ccc(Oc2ncc(Cl)cc2F)cc1
inactive: all assays above

C[C@]12CC[C@@H]3c4ccc(O)cc4C[C@@H](CCCCCCCCCS(=O)CCCC(F)(F)C(F)(F)F)[C@H]3[C@@H]1CC[C@@H]2O (stereo partly drawn)
active: [12] 2.73 µM
inactive: all other assays above
